Measured values from PubChem BioAssay (NCATS).
Records with an inconclusive call do not appear. Unmarked numbers belong to inactive results. Calls follow the shape of the dose curve; as a rule, active = well fitted curve in the direction sought with a large enough effect; inconclusive = small, poorly fitted or top-dose-only effect, or another doubt; inactive = no such curve, though single readings can be large; an effect the other way counts as inactive or inconclusive. Bridge positions count the residues as written; N and C are the ends. Square brackets hold non-standard residues; d marks the D form. Peptide text beside a SMILES is read from it. * marks the point of attachment. Ileψ(thiazoline)Cys = CC[C@H](C)[C@H](N)C1=N[C@H](C(=O)*)CS1; d(aIle) = CC[C@H](C)[C@@H](N)C(=O)O; dOrn = NCCC[C@@H](N)C(=O)O

Molecular target: Luciferin 4-monooxygenase (Photinus pyralis) (UniProt P08659)
Experiment: Biochemical firefly luciferase enzyme assay for NPC (AID 624030);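 also: purified P. pyralis luciferase at 10 nM with luciferin and ATP substrate; 0% = DMSO and -100% = full luciferase inhibition by PTC124 control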
Conditions: purified P. pyralis luciferase, luminescence, 5 min; series mostly up to 24.9 µM; activity change, negative = inhibition: at the top concentration
In short: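 Direct inhibition of firefly luciferase enzyme (10 nM final, 50 mM Tris Acetate) assessed by luminescence within 5 minutes. Percent activity scaled between DMSO and PTC124 positive control, with concentration-effect curves classified by fit quality and response.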
Also: nearly all actives have a fitted effect of over 70% in size.

Luciferin 4-monooxygenase (Photinus pyralis), sequence (P08659 whole entry, looked up): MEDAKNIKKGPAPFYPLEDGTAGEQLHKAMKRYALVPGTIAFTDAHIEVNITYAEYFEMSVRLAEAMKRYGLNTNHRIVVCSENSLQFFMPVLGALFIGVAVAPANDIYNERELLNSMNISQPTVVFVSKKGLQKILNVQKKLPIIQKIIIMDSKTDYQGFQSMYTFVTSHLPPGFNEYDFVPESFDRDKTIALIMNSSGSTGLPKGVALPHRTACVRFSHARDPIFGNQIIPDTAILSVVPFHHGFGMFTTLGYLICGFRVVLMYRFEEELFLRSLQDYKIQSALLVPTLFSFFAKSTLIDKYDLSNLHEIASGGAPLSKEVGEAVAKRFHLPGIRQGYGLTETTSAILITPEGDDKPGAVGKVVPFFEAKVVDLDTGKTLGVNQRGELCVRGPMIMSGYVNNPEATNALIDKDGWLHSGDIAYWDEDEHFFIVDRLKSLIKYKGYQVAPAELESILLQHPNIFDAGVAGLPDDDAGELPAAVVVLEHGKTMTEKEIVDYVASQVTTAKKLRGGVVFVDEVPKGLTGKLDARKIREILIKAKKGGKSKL

Row | Structure (SMILES) | activity change, negative = inhibition [%]
1 | C[C@@H]1C[C@H]2[C@@H]3C[C@H](F)C4=CC(=O)C=C[C@@]4(C)[C@]3(F)[C@H](O)C[C@]2(C)[C@@]1(O)C(=O)CO | -0.623
2 | C[C@H](O)Cn1cnc2c1c(=O)n(C)c(=O)n2C | -0.626
3 | CCCCC[C@H](O)/C=C\[C@@H]1[C@H](O)CC(=O)[C@@H]1CCCCCCC(=O)O | 0.0303
4 | CC(=C(CCOP(=O)(O)O)SC(=O)c1ccccc1)N(C=O)Cc1cnc(C)nc1N | -0.426
5 | NC[C@@H]1O[C@@H](O[C@H]2[C@H](O)[C@H](O[C@@H]3O[C@H](CO)[C@@H](O)[C@H](N)[C@@H]3O)[C@@H](N)C[C@H]2N)[C@H](N)C[C@@H]1O | 19.3
6 | CCc1c(C)[nH]c2c1C(=O)[C@H](CN1CCOCC1)CC2 | -1.99
7 | C=C1c2c(Cl)ccc(O)c2C(O)=C2C(=O)[C@@]3(O)C(O)=C(C(N)=O)C(=O)[C@@H](N(C)C)[C@@H]3[C@@H](O)[C@H]12 | -0.228
8 | CCC(=O)OCC(=O)[C@@]1(OC(=O)CC)[C@H](C)C[C@@H]2[C@@H]3[C@H]([C@@H](O)C[C@@]21C)[C@]1(C)C=CC(=O)C=C1C[C@@H]3Cl | 0.654
9 | CS(=O)(=O)c1ccc([C@H](O)[C@H](CF)NC(=O)C(Cl)Cl)cc1 | 5.95
10 | CC[C@H](C)[C@H](N)C1=N[C@H](C(=O)N[C@@H](CC(C)C)C(=O)N[C@@H](CCC(=O)O)C(=O)N[C@@H](C(=O)N[C@H]2CCCCNC(=O)[C@@H](CC(N)=O)NC(=O)[C@@H](CC(=O)O)NC(=O)[C@@H](Cc3cnc[nH]3)NC(=O)[C@@H](Cc3ccccc3)NC(=O)[C@@H]([C@@H](C)CC)NC(=O)[C@@H](CCCN)NC2=O)[C@@H](C)CC)CS1 ({Ileψ(thiazoline)Cys}-LE[d(aIle)]K[dOrn][d(aIle)][dF][dH][dD][dN]; lactam 4-C) | 2.78
11 | O=C(N/N=C\c1ccc([N+](=O)[O-])o1)c1ccc(O)cc1 | -20
12 | C[C@@H](CNC1CCCCC1)OC(=O)c1ccccc1 | 8.82
13 | CCOC(=O)O[C@@H](C)OC(=O)[C@@H]1N2C(=O)[C@@H](NC(=O)[C@@H](N)c3ccccc3)[C@H]2SC1(C)C | 0.984
14 | Cc1cccc(CN2CCN([C@@H](c3ccccc3)c3ccc(Cl)cc3)CC2)c1 | 8.9
15 | Cc1ccsc1/C=C\C1=NCCCN1C | 0.301
16 | O=C(O)COCCN1CCN([C@@H](c2ccccc2)c2ccc(Cl)cc2)CC1 | 3.02
17 | C#C[C@]1(O)CC[C@@H]2[C@H]3CCC4=CCCC[C@@H]4[C@@H]3CC[C@@]21C | 8.79
18 | CC1(C)[C@@H](OC(=O)CCC(=O)O)CC[C@@]2(C)[C@H]1CC[C@@]1(C)[C@H]2C(=O)C=C2[C@H]3C[C@](C)(C(=O)O)CC[C@]3(C)CC[C@@]21C | -2.12
19 | C[C@H](CCC(=O)O)[C@H]1CC[C@@H]2[C@@H]3[C@@H](O)C[C@H]4C[C@@H](O)CC[C@@]4(C)[C@H]3CC[C@@]21C | -5.61
20 | CN1CCO[C@H](c2ccccc2)c2ccccc2C1 | 9.1

Test system: not listed separately
Experiment: S16 Schwann cell viability assay (CellTiter-Glo assay) (AID 624031);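 also: native untransfected S16 rat Schwann cells; plate controls were DMSO-treated cells for no effect and cell-free wells for full effect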
Conditions: S16 rat Schwann cells viability, 24 h; series mostly up to 25.7 µM; activity change, negative = cytotoxicity: at the top concentration
In short: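 Counter-screen for cytotoxicity: parental S16 rat Schwann cells lacking the PMP22 reporters, treated 24 h with compound, viability from cellular ATP by CellTiter-Glo luminescence, normalized to DMSO (0%) and no-cell wells.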

Row | Structure (SMILES) | activity change, negative = cytotoxicity [%]
21 | C[C@@H]1C[C@H]2[C@@H]3C[C@H](F)C4=CC(=O)C=C[C@@]4(C)[C@]3(F)[C@H](O)C[C@]2(C)[C@@]1(O)C(=O)CO | 0.102
22 | C[C@H](O)Cn1cnc2c1c(=O)n(C)c(=O)n2C | 4.85
23 | CCCCC[C@H](O)/C=C\[C@@H]1[C@H](O)CC(=O)[C@@H]1CCCCCCC(=O)O | 13.2
24 | CC(=C(CCOP(=O)(O)O)SC(=O)c1ccccc1)N(C=O)Cc1cnc(C)nc1N | 11.9
25 | NC[C@@H]1O[C@@H](O[C@H]2[C@H](O)[C@H](O[C@@H]3O[C@H](CO)[C@@H](O)[C@H](N)[C@@H]3O)[C@@H](N)C[C@H]2N)[C@H](N)C[C@@H]1O | 9.48
26 | CCc1c(C)[nH]c2c1C(=O)[C@H](CN1CCOCC1)CC2 | 9.04
27 | C=C1c2c(Cl)ccc(O)c2C(O)=C2C(=O)[C@@]3(O)C(O)=C(C(N)=O)C(=O)[C@@H](N(C)C)[C@@H]3[C@@H](O)[C@H]12 | 6.48
28 | CCC(=O)OCC(=O)[C@@]1(OC(=O)CC)[C@H](C)C[C@@H]2[C@@H]3[C@H]([C@@H](O)C[C@@]21C)[C@]1(C)C=CC(=O)C=C1C[C@@H]3Cl | -5.15
29 | CS(=O)(=O)c1ccc([C@H](O)[C@H](CF)NC(=O)C(Cl)Cl)cc1 | 10.2
30 | CC[C@H](C)[C@H](N)C1=N[C@H](C(=O)N[C@@H](CC(C)C)C(=O)N[C@@H](CCC(=O)O)C(=O)N[C@@H](C(=O)N[C@H]2CCCCNC(=O)[C@@H](CC(N)=O)NC(=O)[C@@H](CC(=O)O)NC(=O)[C@@H](Cc3cnc[nH]3)NC(=O)[C@@H](Cc3ccccc3)NC(=O)[C@@H]([C@@H](C)CC)NC(=O)[C@@H](CCCN)NC2=O)[C@@H](C)CC)CS1 ({Ileψ(thiazoline)Cys}-LE[d(aIle)]K[dOrn][d(aIle)][dF][dH][dD][dN]; lactam 4-C) | 2.18
31 | C[C@@H](CNC1CCCCC1)OC(=O)c1ccccc1 | -2.49
32 | CCOC(=O)O[C@@H](C)OC(=O)[C@@H]1N2C(=O)[C@@H](NC(=O)[C@@H](N)c3ccccc3)[C@H]2SC1(C)C | -2.48
33 | Cc1cccc(CN2CCN([C@@H](c3ccccc3)c3ccc(Cl)cc3)CC2)c1 | -2.94
34 | Cc1ccsc1/C=C\C1=NCCCN1C | 0.17
35 | O=C(O)COCCN1CCN([C@@H](c2ccccc2)c2ccc(Cl)cc2)CC1 | 1.03
36 | C#C[C@]1(O)CC[C@@H]2[C@H]3CCC4=CCCC[C@@H]4[C@@H]3CC[C@@]21C | 14.6
37 | CC1(C)[C@@H](OC(=O)CCC(=O)O)CC[C@@]2(C)[C@H]1CC[C@@]1(C)[C@H]2C(=O)C=C2[C@H]3C[C@](C)(C(=O)O)CC[C@]3(C)CC[C@@]21C | -1.98
38 | C[C@H](CCC(=O)O)[C@H]1CC[C@@H]2[C@@H]3[C@@H](O)C[C@H]4C[C@@H](O)CC[C@@]4(C)[C@H]3CC[C@@]21C | 2.1
39 | CN1CCO[C@H](c2ccccc2)c2ccccc2C1 | 1.34
